Glyco luc inh = N-linked glycosylation inhibition; 360,000 compounds, 0.23% hits; D54 ERlucT glycosylation luciferase reporter, 24 h; percent of 100 nM tunicamycin response; reporter increase, % at 12.5 µM;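 active means mean luciferase reporter signal, scaled so untreated is 0 and the glycosylation-blocking control 100, at or above a set limit in every replicate; inconclusive means mean reaches the limit but not every replicate does; inactive means mean below the limit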;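 further: luciferase carries N-glycosylation sites so blocking glycosylation raises the light; 0% = median of neutral control wells and 100% = median of 100 nM tunicamycin wells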
Vif inh = inhibitors of HIV Vif; HEK293T cells, Vif self-association by quenched fluorescence, imaging, 24 h; inhibition, % at 7.49 µM; 340,000 compounds, 0.35% hits; AID 602346; in the data active means inhibition above about 50%, passing the limit was not always enough; inconclusive means no clear call, values can overlap the other calls; inactive means below about 31%
Wnt bcat act = Wnt/beta-catenin pathway activation; Wnt/beta-catenin reporter cell assay, activator, plate reader; 300,000 compounds, 1.2% hits; activation, % at 9.35 µM; in the data active means activation above about 30%, passing the limit was not always enough; inconclusive means no clear call, values can overlap the other calls;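 further: 0% = neutral control wells and 100% = positive control wells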
MITF act = increases MITF-driven TRPM1 promoter luciferase signal. SK-MEL-5 TRPM1-promoter luciferase, 24 h; % of positive control, neutral wells = 0. 300,000 compounds, 0.75% hits. AID 588334. activation, % at 12.5 µM;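 active means mean activation of at least 80% with every replicate also reaching 80%; inconclusive means mean reaches 80% but some replicate falls short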;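 further: 0% = neutral control wells and 100% = parthenolide positive control wells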
esBAF inh = SWI/SNF esBAF complex inhibition | AID 602393 | reporter increase, % at 12.5 µM | mouse ES cells, Bmi1-luciferase knock-in reporter, 24 h; 100% = twice the neutral-well signal | 350,000 compounds, 2% hits; in the data active means activation above about 40%; inconclusive means no clear call, values can overlap the other calls;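 further: 0% = median of the plate's neutral control wells and 100% = double that signal; a rise in the Bmi1 reporter signal indicates esBAF inhibition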
PvdQ acylase = blocks Pseudomonas aeruginosa PvdQ acylase activity. purified PvdQ acylase, fluorescence plate reader. inhibition, % at 10 µM. 340,000 compounds, 0.063% hits; in the data active means inhibition above about 30%, passing the limit was not always enough; inconclusive means no clear call, values can overlap the other calls;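 further: 0% = vehicle neutral wells and 100% = reference inhibitor wells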
Starred values were filed as active, the others as inactive; u = inconclusive; x = no result given; ! = not confirmed by another sample. The list is not random: actives were taken first. Their share in the collection is about 2.9%.

SMILES | Glyco luc inh | Vif inh | Wnt bcat act | MITF act | esBAF inh | PvdQ acylase
O=C(Cc1ccccc1)N[C@H]1CC[C@@H](CC(=O)N2CCOCC2)O[C@@H]1CO | x | x | x | x | -4.2 | x
CCN1CC=C2C(C#N)=C(N)C(C#N)(C#N)C(CCc3ccccc3)C2C1 (stereo unspecified) | 2.7 | 79.3* | 0.8 | x | 7.4 | 1.3
CCCN(CCC)c1nc2ccccc2nc1C(C#N)C(=O)OCCOC (stereo unspecified) | -4.6 | x | x | 90.9* | -6.6 | -1.7
COc1ccccc1/C=C/C(=O)Oc1cccc2cccnc12 | 3.1 | 6.7 | 61.7* | 13.5 | x | 10.0
CN1C(=O)c2cc(NC(=O)C3CC3)ccc2OC[C@H]2O[C@H](CC(=O)NCCN3CCCC3)CC[C@@H]21 | x | x | x | x | 3.0 | x
CCOC(=O)c1sc(NC(=O)c2cccs2)nc1C | -3.8 | -2.4 | 21.5 | 29.5 | 20.1 | -6.6
Cc1nnc(NC(=O)c2ccc3ccccc3n2)s1 | 2.5 | 33.0 | 13.2 | 49.0 | 42.5* | -11.2
Nc1ccccc1-c1nc2ccccc2s1 | -3.7 | 2.6 | 46.4* | 41.7 | u | 11.8
Cc1cccc(C2Nc3ccccc3C(=O)N2CCc2ccccc2)n1 (stereo unspecified) | 0.9 | -7.9 | 5.5 | 26.3 | u | -25.4
COc1ccc(C2NN=C(c3ccc(C)cc3)S2)cc1OC (stereo unspecified) | -6.8 | -9.5 | 40.7* | 56.7 | x | -12.2
CC1CCC(NC(=O)c2nn(C)c(=O)c3ccccc23)CC1 (stereo unspecified) | 6.7 | 6.5 | -0.2 | x | 2.5 | x
Cc1ccc(S(=O)(=O)Oc2ccc(N3C(=O)C4C5CCC(C5)C4C3=O)cc2)cc1 (stereo unspecified) | -5.1 | -12.4 | -0.8 | 10.0 | x | -5.6
C[C@H]1CN([C@@H](C)CO)C(=O)c2cc(Br)cnc2O[C@H]1CN(C)C(=O)NC1CCCC1 | x | x | x | x | 0.1 | x
CN(C)/C=N/c1nc(-c2ccc3ccccc3c2)cs1 | -5.8 | -1.9 | 40.5* | 125.0* | 60.1 | -5.7
COc1ccc(S(=O)(=O)N(C)C[C@H]2Oc3ccc(NS(C)(=O)=O)cc3C(=O)N([C@@H](C)CO)C[C@@H]2C)cc1 | x | x | x | x | 2.7 | x
CC(=O)c1ccc(NC(=O)CN2CCCC2)cc1 | 1.6 | 12.1 | 2.1 | x | 49.6* | 11.6
C[C@H](CO)N1C[C@H](C)[C@H](CN(C)Cc2cccc(F)c2)Oc2ncc(-c3cccc(F)c3)cc2C1=O | x | x | x | x | -4.8 | x
COc1cccc(-c2ccc3c(c2)O[C@H](CN(C)Cc2cncnc2)[C@H](C)CN([C@H](C)CO)S3(=O)=O)c1 | x | x | x | x | 1.7 | x
COc1ccc(CNC(=O)C[C@H]2C[C@@H]3c4cc(NS(=O)(=O)c5ccc(F)cc5)ccc4O[C@@H]3[C@H](CO)O2)cc1 | x | x | x | x | 6.4 | x
O=c1oc2ccccc2c2c1ncn2CCN1CCOCC1 | 4.4 | 4.5 | 43.6* | x | 3.5 | -0.6
O=C(Nc1ccc2ccccc2c1)c1cc(F)c(F)cc1Cl | -9.8 | 1.1 | 15.0 | x | 78.0* | -6.2
O=C(O)c1ccc(N/N=C/c2cn(Cc3ccccc3F)c3ccccc23)cc1 | -12.9 | -13.2 | 13.0 | 72.8 | 53.8* | -17.0
COc1cccc(/C=c2\s/c(=C/C(=O)c3ccc(C)cc3)[nH]c2=O)c1OC | 2.9 | 11.0 | 0.4 | 11.8 | x | -17.8
OC[C@H]1O[C@@H](c2nc(-c3nc(-c4ccc(F)cc4)no3)cs2)[C@H](O)[C@@H]1O | -8.7 | 15.9 | 61.1* | x | 4.2 | x
N#Cc1c(NC(=O)c2ccco2)sc2c1CCC2 | -0.8 | -5.5 | 1.9 | 90.9* | 53.5* | 3.6
SMILES | Glyco luc inh | Vif inh | Wnt bcat act | MITF act | esBAF inh | PvdQ acylase
Cc1ccc(Nc2ncc3c(n2)CC(C)(C)CC3=O)cc1 | -4.4 | -1.5 | -0.9 | 91.5* | x | -4.2
CN1C(=O)S/C(=C\c2ccc(-n3cncn3)cc2)C1=O | 2.2 | -4.4 | x | 6.6 | -7.4 | 48.0*
O=C(Nc1ccc2c(c1)OCCO2)N1CCN(c2ccccc2)CC1 | -1.4 | 15.0 | 17.9 | x | 20.2 | 7.8
C[C@H](CO)N1C[C@H](C)[C@H](CN(C)C(=O)Nc2ccc(C(F)(F)F)cc2)Oc2ccc(NC(=O)NC3CCCCC3)cc2CC1=O | x | x | x | x | -1.4 | x
C[C@H](CO)N1C[C@H](C)[C@@H](CN(C)Cc2ccc3c(c2)OCO3)Oc2ccc(NS(=O)(=O)c3cn(C)cn3)cc2CC1=O | x | x | x | x | -2.0 | x
COc1cc(F)ccc1-c1csc(C(NC(C)=O)c2cccc(F)c2)n1 (stereo unspecified) | 57.7* | 0.0 | -0.7 | x | -0.9 | x
Nc1ccc2oc(-c3ccc4nc[nH]c4c3)nc2c1 | -8.2 | -3.2 | 16.9 | x | -34.9 | -7.5
Cc1ccc(C(=O)OCC(=O)N2CCCc3ccccc32)cc1C | 1.3 | 3.9 | 7.4 | 18.9 | 8.2 | 0.0
Cc1ccccc1Cn1ccc(-c2ccc3c(c2)OCO3)n1 | -0.7 | -2.0 | x | 73.3 | 60.4* | -15.2
CCOC(=O)C1=C(C)N(CCO)C(=O)NC1c1ccccc1 (stereo unspecified) | 3.6 | 63.2* | -0.6 | -8.0 | 4.8 | 11.4
COc1cccc2[nH]c(=O)c(-c3ccccc3)cc12 | -3.8 | -3.6 | 20.6 | 105.1* | 56.4 | -22.3
CC(C)CC#Cc1cnc2c(c1)C(=O)N([C@H](C)CO)C[C@@H](C)[C@H](CN(C)S(=O)(=O)c1cn(C)cn1)O2 | x | x | x | x | 1.9 | x
O=C(/C=C\c1ccco1)Oc1cccc2cccnc12 | -1.4 | -3.1 | 40.1* | -12.4 | x | -4.5
C/C(=N\NC(=O)c1ccc(Cn2cc(Br)cn2)o1)c1ccc(NC(=O)c2ccoc2C)cc1 | -7.2 | 6.0 | 10.6 | 54.3 | 46.8* | -6.7
COc1ccc(-n2c(SCC(=O)NCc3ccco3)nc3sc4c(c3c2=O)CCN(C)C4)cc1 | -2.2 | -1.8 | 3.1 | 17.4 | -6.2 | 6.7
COc1cc2c(C#N)c(N3CCCC3)nc(N)c2c(N)n1 | 0.7 | 16.0 | 0.8 | -0.7 | 9.4 | -21.1
Cc1ccc(NC(=S)c2ccc3ccccc3n2)c(C)c1 | -2.1 | 7.1 | 28.2 | 25.2 | 53.0* | 5.0
COCC(=O)Nc1ccc2c(c1)C(=O)N(C)C[C@@H](OC)[C@@H](C)CN(C(=O)C1CCCC1)[C@H](C)CO2 | x | x | x | x | 0.8 | x
COc1ccc(C(=O)C[n+]2cn(C(F)F)c3ccccc32)c(F)c1 | 2.9 | -1.7 | 14.2 | 13.4 | 52.1* | -11.2
COCCNC(=O)c1ccc2c3n(nc2c1)-c1ccc(Cl)cc1CO3 | 4.4 | -3.0 | 20.6 | 86.9* | 63.0* | -7.7
Cc1nnc2ccc(-c3ccc(NS(=O)(=O)c4ccccc4)cc3)nn12 | 8.2 | 2.2 | 1.0 | 26.6 | x | -15.8
NC(=O)[C@H]1CC2(CC(c3cccc(NC(=O)c4ccccc4)c3)=NO2)CN1C(=O)[C@H]1CCC(=O)N1 (stereo partly specified) | 4.2 | 5.3 | 52.9* | -5.1 | -0.1 | -12.4
O=C(C[C@@H]1C=C[C@H](NC(=O)Nc2cc(F)ccc2F)[C@H](CO)O1)Nc1ccc(-c2ccccc2)cc1 | x | x | x | x | 2.0 | x
CCc1ccc2oc(C(=O)Nc3nonc3C)c(C)c2c1 | -15.4 | -5.3 | 44.4* | 49.7 | 78.1* | 10.3
CC(C)NC(=O)N(C)C[C@@H]1Oc2c(NS(=O)(=O)c3cn(C)cn3)cccc2C(=O)N([C@H](C)CO)C[C@H]1C | x | x | x | x | -1.6 | x
CC(=O)c1ccc(NC(=O)CSCCO)cc1 | 1.4 | x | x | 27.0 | 27.1 | -6.6
CC1CCc2sc(C(=O)NCC3CCCO3)cc2C1 (stereo unspecified) | -6.9 | -1.8 | 39.6* | 101.1* | 20.0 | -14.0

Bioassay records deposited in PubChem BioAssay by Broad Institute.
